In PubChem BioAssay (EPA / NIEHS):
“And” between values parts separate entries of the source, which are not always exact repeats. Identical values can stand only once. Where a structure was tested more than once in an assay, its records may differ in their call. The source made the active and inactive calls. The calls were made as follows: active = hit-call score of the fitted dose curve at least 0.9, where 1 is the maximum; inactive = score below 0.9.

How the values were obtained:
[1] = BSK_CASM3C_SRB: Viability Assessment in the BioMAP Diversity Plus: CASM3C Assay (AID 2283050); details: primary human coronary artery smooth muscle cells
[2] = read-out: Thrombomodulin, THBD (gene 7056); assay: BSK_CASM3C_Thrombomodulin: BioMAP Diversity Plus: CASM3C Assay for Thrombomodulin Biomarker Activity (AID 2283051); details: primary human coronary artery smooth muscle cells; actives raise or lower the signal;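 also: thrombomodulin protein level measured by ELISA 24 h after dosing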
[3] = read-out: Tissue Factor, F3 (gene 2152); assay: BSK_CASM3C_TissueFactor: BioMAP Diversity Plus: CASM3C Assay for Tissue Factor Biomarker Activity (AID 2283052); details: primary human coronary artery smooth muscle cells; actives raise or lower the signal;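 also: cell surface tissue factor protein level read by ELISA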
[4] = read-out: Interferon-gamma inducible Protein 10 (IP10), CXCL10 (gene 3627); assay: BSK_hDFCGF_IP10: BioMAP Diversity Plus: hDFCGF Assay for Interferon-gamma inducible Protein 10 (IP10) Biomarker Activity (AID 2283053); details: primary human foreskin fibroblasts; actives raise or lower the signal
Summary of the method: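 Human foreskin fibroblast primary cells (hDFCGF system) were dosed with chemical and assayed at 24 h; IP-10 measured by ELISA. Activity fitted bidirectionally relative to DMSO negative control as baseline.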

[5] = read-out: Urokinase-type plasminogen activator receptor (uPAR), PLAUR (gene 5329); assay: BSK_CASM3C_uPAR: BioMAP Diversity Plus: CASM3C Assay for Urokinase-type plasminogen activator receptor (uPAR) Biomarker Activity (AID 2283054); details: primary human coronary artery smooth muscle cells; actives raise or lower the signal;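 also: cell-surface uPAR protein level quantified by ELISA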
[6] = read-out: Vascular cell adhesion molecule 1 (VCAM1), VCAM1 (gene 7412); assay: BSK_CASM3C_VCAM1: BioMAP Diversity Plus: CASM3C Assay for Vascular cell adhesion molecule 1 (VCAM1) Biomarker Activity (AID 2283055); details: primary human coronary artery smooth muscle cells; actives raise or lower the signal;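 also: VCAM-1 protein level quantified by ELISA on the cells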
[7] = read-out: Collagen III, COL3A1 (gene 1281); assay: BSK_hDFCGF_CollagenIII: BioMAP Diversity Plus: hDFCGF Assay for Collagen III Biomarker Activity (AID 2283056); details: primary human foreskin fibroblasts; actives raise or lower the signal
Summary of the method: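 Human foreskin fibroblast primary cultures sampled 24 h after dosing; Collagen III quantified by ELISA. Signal fitted bidirectionally against DMSO baseline.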

[8] = read-out: Epidermal growth factor receptor (EGFR), EGFR (gene 1956); assay: BSK_hDFCGF_EGFR: BioMAP Diversity Plus: hDFCGF Assay for Epidermal growth factor receptor (EGFR) Biomarker Activity (AID 2283057); details: primary human foreskin fibroblasts; actives raise or lower the signal
Summary of the method: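 Primary human foreskin fibroblasts were exposed to compound for 24 h, after which cell-surface EGFR was quantified by ELISA. Activity was fitted bidirectionally against the DMSO negative control as baseline.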

[9] = read-out: Interleukin-8 (IL8), CXCL8 (gene 3576); assay: BSK_hDFCGF_IL8: BioMAP Diversity Plus: hDFCGF Assay for Interleukin-8 (IL8) Biomarker Activity (AID 2283058); details: primary human foreskin fibroblasts; actives raise or lower the signal
Summary of the method: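 Primary human foreskin fibroblasts (hDFCGF system) dosed with chemical; IL-8 measured by ELISA 24 hours later. Bidirectional curve fitting relative to DMSO baseline; cytotoxicity tracked in parallel cultures by SRB total protein staining.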

[10] = BSK_hDFCGF_Proliferation: Cell Proliferation Assessment in the BioMAP Diversity Plus: hDFCGF Assay (AID 2283059); details: primary human foreskin fibroblasts;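 also: curves fitted for both rise and fall of signal versus DMSO baseline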
Summary of the method: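 Sub-confluent human foreskin fibroblast cultures receive test chemical […]. Relative cell number is quantified by sulforhodamine B staining (0.1%, after 10% TCA fixation) at 560 nm, with bidirectional fitting referenced to DMSO.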

Measured: AC50

O=C(O)C(F)(F)C(F)(F)C(F)(F)C(F)(F)C(F)(F)C(F)(F)C(F)(F)C(F)(F)C(F)(F)C(F)(F)C(F)(F)C(F)(F)C(F)(F)F
active: [4] 5.35 µM | [7] 0.641 µM
inactive: [1] | [2] | [3] | [4] | [5] | [6] | [7] | [8] | [9] | [10]

O=P(O)(O)OCCC(F)(F)C(F)(F)C(F)(F)C(F)(F)C(F)(F)C(F)(F)F
inactive: [1] | [2] | [3] | [4] | [5] | [6] | [7] | [8] | [9] | [10]
active: [4] 7.21 µM

FC(F)(F)C(F)(F)C(F)(F)C(F)(F)C(F)(F)C(F)(F)CC1CO1 (stereo not drawn)
inactive: [1] | [2] | [3] | [4] | [5] | [6] | [7] | [8] | [9] | [10]

FC(F)(F)C(F)(F)C(F)(F)C(F)(F)CCI
inactive: [1] | [2] | [3] | [4] | [5] | [6] | [7] | [8] | [9] | [10]

O=C(O)C(F)(F)C(F)(F)C(F)(F)C(F)(F)F
inactive: [1] | [2] | [3] | [4] | [5] | [6] | [7] | [8] | [9] | [10]

C=CC(F)(F)C(F)(F)C(F)(F)C(F)(F)C(F)(F)C(F)(F)C(F)(F)C(F)(F)F
inactive: [1] | [2] | [3] | [4] | [5] | [6] | [7] | [8] | [9] | [10]
active: [8] 0.27 µM

O=C(O)C(F)(F)C(F)(F)OC(F)(F)F
inactive: [1] | [2] | [3] | [4] | [5] | [6] | [7] | [8] | [9] | [10]

N=C(N)C(F)(F)C(F)(F)C(F)(F)C(F)(F)C(F)(F)C(F)(F)C(F)(F)F
inactive: [1] | [2] | [3] | [5] | [6] | [8] | [9]
active: [4] 42.9 µM and 50.1 µM | [7] 10.9 µM and 10.7 µM | [8] 53.9 µM | [10] 39.7 µM and 54.7 µM

FC(F)(F)C(F)(F)C(F)(F)C(F)(F)C(F)(F)C(F)(F)C(F)(F)C(F)(F)CCS
inactive: [1] | [2] | [3] | [4] | [5] | [6] | [7] | [8] | [9] | [10]
active: [3] 0.0438 µM

C=C(C)C(=O)OCCC(F)(F)C(F)(F)C(F)(F)C(F)(F)C(F)(C(F)(F)F)C(F)(F)F
inactive: [1] | [2] | [3] | [4] | [5] | [6] | [7] | [8] | [9] | [10]

CO[Si](OC)(c1ccccc1)c1ccccc1
active: [1] 31.1 µM | [3] 30.7 µM | [5] 29.5 µM | [6] 35.7 µM | [7] 32 µM | [10] 28.1 µM
inactive: [2] | [4] | [8] | [9]

O=C(O)C(F)(F)C(F)(F)C(F)(F)C(F)(F)C(F)(F)C(F)(F)C(F)(F)C(F)(F)C(F)(F)C(F)(F)C(F)(F)C(F)(F)F
inactive: [1] | [2] | [3] | [5] | [8] | [9] | [10]
active: [2] 13.3 µM | [4] 1.86 µM and 1.07 µM | [6] 7.09 µM and 4.44 µM | [7] 2.45 µM and 896 nM | [10] 2.47 µM

FC(F)(F)C(F)(F)C(F)(F)N(C(F)(F)C(F)(F)C(F)(F)F)C(F)(F)C(F)(F)C(F)(F)F
inactive: [1] | [2] | [3] | [4] | [5] | [6] | [7] | [8] | [9] | [10]

OCCCC(F)(F)C(F)(F)C(F)(F)F
inactive: [1] | [2] | [3] | [4] | [5] | [6] | [7] | [8] | [9] | [10]

FC(F)(F)C(F)(F)C(F)(F)C(F)(F)C(F)(F)CCI
inactive: [1] | [2] | [3] | [4] | [5] | [6] | [7] | [8] | [9]
active: [4] 22.2 µM | [10] 32.1 µM and 31.2 µM

C=CC/C=C/C/C=C/C/C=C/C
inactive: [1] | [2] | [3] | [4] | [5] | [6] | [7] | [8] | [9] | [10]

Cc1ccc(S(=O)(=O)OCC(F)(F)C(F)(F)C(F)(F)C(F)(F)C(F)(F)C(F)F)cc1
inactive: [1] | [2] | [3] | [4] | [5] | [6] | [7] | [8] | [9] | [10]

FC(F)(Br)C(F)(F)C(F)(F)C(F)(F)C(F)(F)C(F)(F)Br
inactive: [1] | [2] | [3] | [4] | [5] | [6] | [7] | [8] | [9] | [10]

FC(F)(I)C(F)(F)C(F)(F)C(F)(F)I
active: [1] 43.5 µM and 47.2 µM and 48.7 µM | [3] 30 µM and 40.4 µM | [4] 47.9 µM and 55.1 µM and 58.4 µM | [5] 47.2 µM and 43.9 µM and 54.4 µM | [6] 45.7 µM and 45.6 µM and 47.9 µM | [7] 30 µM and 44.1 µM and 39.5 µM | [9] 53.7 µM and 54.7 µM and 56.5 µM | [10] 48.7 µM and 45.5 µM and 43.3 µM
inactive: [2] | [3] | [8]

FC(F)(F)C(F)(F)CNCC(F)(F)C(F)(F)F
active: [8] 7.57 µM
inactive: [1] | [2] | [3] | [4] | [5] | [6] | [7] | [8] | [9] | [10]

C=CC(=O)OCC(F)(F)C(F)(F)C(F)(F)C(F)(F)COC(=O)C=C
inactive: [2] | [7] | [8]
active: [1] 43 µM and 43.7 µM | [3] 52.7 µM and 47.5 µM | [4] 8.28 µM and 8.38 µM | [5] 48.9 µM and 50 µM | [6] 17.7 µM and 19.7 µM | [8] 30 µM | [9] 11.5 µM and 14.4 µM | [10] 2.13 µM and 1.2 µM

CCCCC(CC)COP(=O)(O)OCC(CC)CCCC (stereo not drawn)
inactive: [1] | [2] | [3] | [5] | [6] | [8] | [9]
active: [4] 24.9 µM and 28.3 µM | [6] 0.988 µM | [7] 26.9 µM and 27.5 µM | [8] 20 µM | [10] 32.9 µM and 34.6 µM

OCCCC(F)(F)C(F)(F)C(F)(F)C(F)(F)C(F)(F)C(F)(F)C(F)(F)F
inactive: [2] | [3] | [8]
active: [1] 22.6 µM and 25.1 µM | [3] 20.8 µM | [4] 11.8 µM and 14 µM | [5] 24.5 µM and 45 µM | [6] 26.2 µM and 41.2 µM | [7] 11.6 µM and 14.6 µM | [8] 9.95 µM | [9] 17.8 µM and 20.8 µM | [10] 6.74 µM and 7.22 µM

CCO[Si](CCC(F)(F)C(F)(F)C(F)(F)C(F)(F)C(F)(F)C(F)(F)F)(OCC)OCC
inactive: [1] | [2] | [3] | [4] | [5] | [6] | [7] | [8] | [9] | [10]
active: [3] 1.58 µM

O=C(O)C(F)(F)C(F)(F)C(F)(F)C(F)(F)C(F)(F)C(F)(F)C(F)(F)C(F)(F)Cl
inactive: [1] | [2] | [3] | [5] | [6] | [7] | [9]
active: [4] 39.2 µM and 41.9 µM | [7] 8.33 µM | [8] 7.33 µM and 55.2 µM | [10] 43.1 µM and 45.7 µM

O=C(O)C(F)(F)C(F)(F)C(F)(F)F
inactive: [1] | [2] | [3] | [4] | [5] | [6] | [7] | [8] | [9] | [10]

C=C(C)C(=O)OCC(F)(F)C(F)(F)C(F)(F)C(F)(F)C(F)(F)C(F)(F)C(F)(F)F
inactive: [1] | [2] | [3] | [4] | [5] | [6] | [7] | [8] | [9] | [10]

O=C(O)C(F)(F)C(F)(F)C(F)(F)C(F)(F)C(F)(F)C(F)(F)C(F)(F)C(F)(F)C(F)(F)C(F)F
active: [4] 18.3 µM and 12.8 µM | [7] 3.34 µM and 8.08 µM | [10] 15.8 µM and 18.9 µM
inactive: [1] | [2] | [3] | [5] | [6] | [8] | [9]
